Results on 40 compounds are retold here after PubChem BioAssay (Tox21).

Structures are written as SMILES. Results filed as inconclusive are left out. A call without a number means that no potency is given here. Values without a mark were called inactive. The source made the active and inactive calls. The call rests on the fitted dose curve; in most records, active means well fitted inhibition curve with a large enough effect in the repeat runs; inconclusive means weak or mixed curves; inactive means flat fitted curve, though single readings scatter.
Potency means the concentration at half of the fitted maximal effect.

A short description of this experiment: qHTS assay to identify small molecule HDAC inhibitors (AID 1259364). Further: nearly all actives have a fitted effect of over 45% in size. On activity change, negative = inhibition: top concentration of the series differs between compounds. The following applies: HCT-116 HDAC-Glo I/II luminescence, 2 h; series mostly up to 92.4 µM. The text has this: U.S. Tox21 Program National Center for Advancing Translational Sciences [NCATS] NIH Chemical Genomics Center [NCGC] U.S. Environmental Protection Agency [EPA] National Institutes of Environmental Health Sciences [NIEHS] National Toxicology Program [NTP] U.S. Food and Drug Administration [FDA] Tox21 Assay Overview: Histone deacetylases (HDACs) are a group of epigenetic enzymes that regulate gene expression by histone deacetylation. HDACs are capable of introducing epigenetic modifications and such aberrations contribute to the onset and progression of several human diseases, thus making HDACs a popular therapeutic target. For identifying endogenous class I/II HDAC inhibitors a homogenous, luminogenic HDAC I/II cell based assay was used to measure the relative activity of class I and II HDACs from cells. Wild type HCT-116 cells were used to screen Tox21 libraries for identifying class I/II HDAC inhibitors.
Tox21 Assay Protocol Summary: HCT-116 cells were dispensed at 1,500 per well in 5uL of culture medium into white solid bottom 1536-well plates (Greiner Bio-One, Monroe, NC) using a Multidrop Combi (Thermo Scientific, Waltham, MA) dispenser. The assay plates were incubated at 37 C and 5% CO2 for an overnight, and then 23nL of compounds dissolved in DMSO and positive control were transferred using a Pintool station (Wako, San Diego, CA). The assay plates were incubated at 37C and 5% CO2 for 2hr. After compound treatment, 4uL of HDAC-Glo reagent (Promega Corporation, Madison, WI) was added to each well of the assay plates using Flying Reagent Dispenser (FRD, Aurora Discovery, San Diego, CA) and incubated the assay plates at room temperature for 30min. The luminescence signal was quantified using a ViewLux plate reader (Perkin Elmer, Shelton, CT).
(In general: In qHTS, concentration-response curves come from the screen itself.)
Consider `CC1CC(CC2CCC(N)C(C)C2)CCC1N` (stereo not given), for which the Potency entry was “inactive”. The same measure, in the same setting: then `CS/C(C)=N/OC(=O)N(C)SN(C)C(=O)O/N=C(\C)SC`, with “inactive”; and `CCCN(CCC)c1c([N+](=O)[O-])cc(S(C)(=O)=O)cc1[N+](=O)[O-]`, with “inactive”; and `Brc1ccc(Oc2ccccc2)cc1`, with “inactive”. Turning to `CCOP(=S)(Oc1ccc([N+](=O)[O-])cc1)c1ccccc1` (stereo not given), the Potency entry was “inactive”. Still for that read-out and setting: to `O=C(N[C@H](c1ccccc1)[C@@H]1CN2CCC1CC2)c1c(Cl)ccc(C(F)(F)F)c1Cl` belongs “inactive”; to `Clc1cc(C(Cl)(Cl)Cl)cnc1Cl`, “inactive”; to `O=C1c2ccccc2C(=O)C1C(=O)C(c1ccccc1)c1ccccc1`, “inactive”. On the same count and under the same terms, then `CC(C)(CCl)C(=O)Cl`, with “inactive”; and `O=[N+]([O-])c1cc(C(F)(F)F)cc([N+](=O)[O-])c1Cl`, with “inactive”; and `Clc1cc(Cl)c(Cl)c(Cl)c1`, with “inactive”. Same read-out and setting: to `CC[C@H]1C[C@H]2[C@@H]3CCC4=CC(=O)CC[C@@H]4[C@H]3CC[C@]2(C)[C@H]1O` belongs “inactive”. `Cl/C=C\Cl`: the Potency result is “inactive”. Still for that read-out and setting: to `CCc1ccc(C(=O)NN(C(=O)c2cc(C)cc(C)c2)C(C)(C)C)cc1` belongs “inactive”; to `CCCCN(N=O)C(=N)N[N+](=O)[O-]`, “inactive”. Regarding `O=C(CBr)Nc1ccc(Cl)cc1C(=O)c1ccccc1F`, the Potency result is “inactive”. On the same count and under the same terms, then `NC(=O)CI`, with 54.9 µM (active); and `CC(=O)NC1CCSC1=O` (stereo not given), with “inactive”. As to `COCC(C)N(C(=O)CCl)c1c(C)csc1C` (stereo not given), the Potency entry was “inactive”. Regarding `O=C(CBr)c1ccccc1`, the Potency entry was “inactive”.

`CCCCC(O)(Cn1cncn1)c1ccc(Cl)cc1Cl` (stereo not given): the Potency entry is “inactive”. The same measure, in the same setting: to `C#CCOC(C(=O)OCCN(C)C)(c1ccccc1)c1ccccc1` belongs “inactive”; to `CCCCCCCCCC(=O)O[C@H]1CC[C@H]2[C@@H]3CCC4=CC(=O)CC[C@@H]4[C@H]3CC[C@]12C`, “inactive”.

Take `CO[C@@H]1[C@H](OC(=O)NC(=O)CCl)CC[C@]2(CO2)[C@H]1[C@@]1(C)O[C@@H]1CC=C(C)C`: the activity change, negative = inhibition was -1.01% [at 19 µM]. Turning to `C[C@]12CC[C@H]3[C@@H](CCC4=CC(=O)CC[C@@H]43)[C@@H]1CC[C@@H]2OC(=O)CCC1CCCCC1`, the Potency entry was “inactive”. On the same count and under the same terms, then `c1cc2ccc3cccc4ccc(c1)c2c34`, with “inactive”; and `COP(=S)(OC)Oc1cc(Cl)c(I)cc1Cl`, with “inactive”.

Consider `COc1c(C(C)(C)C)cc([N+](=O)[O-])c(C)c1[N+](=O)[O-]`, for which the Potency result is “inactive”.

In the case of `CCOP(=S)(OCC)SCSCC`, the Potency result is “inactive”. Still for that read-out and setting: to `COC(=O)C(Br)CBr` (stereo not given) belongs “inactive”; to `CC1C(=O)C[C@]2(C(C)C)C[C@H]12` (stereo not given in full), “inactive”. With `CC1(C)[C@H](C=C(Cl)Cl)[C@@H]1C(=O)O[C@@H](C#N)c1cccc(Oc2ccccc2)c1`, the Potency entry was “inactive”. With `Cc1ccccc1C(=O)Nc1cccc(OC(C)C)c1`, the Potency entry was “inactive”.

`O=Cc1ccc2c(c1)OCO2`: the Potency result was “inactive”. The same measure, in the same setting: then `O=Cc1ccc(Cl)cc1Cl`, with “inactive”; and `CCOC(=O)C(Cl)C(C)=O` (stereo not given), with “inactive”; and `CCCCN=C=O`, with “inactive”.

In the case of `BrCCCCBr`, the Potency result is “inactive”. On to `CCOP(=S)(OCC)SCn1nnc2ccccc2c1=O`, for which the Potency result is “inactive”. Same read-out and setting: then `O=S1OC[C@@H]2[C@H](CO1)[C@]1(Cl)C(Cl)=C(Cl)[C@@]2(Cl)C1(Cl)Cl` (stereo not given in full), with “inactive”.
